Results reported in the supplement of paper PMC10849652.
Targets with a hit are over-represented here; the source holds about 7,900 in all. About 0.6% of all pairs of compound and target were hits.

Assays:
Assay in all cases: log2 fold change, soluble protein after heating vs DMSO (PISA); higher = thermal stabilisation; K562 cells, 10 uM, 30 min; active = over 0.2 and 3.5 SD of the protein, either way, in both replicates (recomputed)
bafetinib = compound: Cc1ccc(NC(=O)c2ccc(CN3CC[C@H](N(C)C)C3)c(C(F)(F)F)c2)cc1Nc1nccc(-c2cncnc2)n1 [bafetinib]
Outline: (§1)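 K562 cells at 2×10^6 cells/mL were given 10 μM compound for 30 min. Aliquots then went through 3 min of heating across 48°C-58°C, were pooled, and were extracted in PBS with 0.5% NP-40 at 4°C, and the supernatant after 21,000xg for 90 min was quantified by TMTpro 16plex LC-MS/MS with channel sums equalised. Thermal stability relative to control samples, from duplicates, is given as log2 fold change.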

[1] = compound: Cc1cccc(CC(=O)N2CCc3c2ccc(-c2cn(C)c4ncnc(N)c24)c3F)n1
Outline: as §1

nilotinib = compound: Cc1cn(-c2cc(NC(=O)c3ccc(C)c(Nc4nccc(-c5cccnc5)n4)c3)cc(C(F)(F)F)c2)cn1 [nilotinib]
Outline: as §1

[2] = compound: Cc1nc(Nc2n[nH]c3c2CN(C(=O)N[C@H](CN(C)C)c2ccccc2)C3(C)C)c2sccc2n1
Outline: as §1

dasatinib = compound: Cc1nc(Nc2ncc(C(=O)Nc3c(C)cccc3Cl)s2)cc(N2CCN(CCO)CC2)n1 [dasatinib]
Outline: as §1

[3] = compound: Cc1ncc(-c2ccnc(Nc3ccc(S(C)(=O)=O)cc3)n2)n1C(C)C
Outline: as §1

[4] = compound: Cn1cc(-c2ccc3c(c2)CCN3C(=O)Cc2cccc(C(F)(F)F)c2)c2c(N)ncnc21
Outline: as §1

[5] = compound: Cn1cc(-c2ccc3nnc(C(F)(F)c4ccc5ncccc5c4)n3n2)cn1
Outline: as §1

tipifarnib = compound: Cn1cncc1[C@@](N)(c1ccc(Cl)cc1)c1ccc2c(c1)c(-c1cccc(Cl)c1)cc(=O)n2C [tipifarnib]
Outline: as §1

mubritinib = compound: FC(F)(F)c1ccc(/C=C/c2nc(COc3ccc(CCCCn4ccnn4)cc3)co2)cc1 [mubritinib]
Outline: as §1

[6] = compound: NC(=O)Nc1cc(-c2cccc(F)c2)sc1C(=O)N[C@H]1CCCNC1
Outline: as §1

[7] = compound: NC(=O)c1cnc(N[C@@H]2CCCC[C@@H]2N)nc1Nc1cccc(-n2nccn2)c1
Outline: as §1

[8] = compound: NC1(c2ccc(-c3nc4ccn5c(=O)[nH]nc5c4cc3-c3ccccc3)cc2)CCC1
Outline: as §1

[9] = compound: NCC(=O)Nc1ccc(-n2nc(C(F)(F)F)cc2-c2ccc3c(ccc4ccccc43)c2)cc1
Outline: as §1

entinostat = compound: Nc1ccccc1NC(=O)c1ccc(CNC(=O)OCc2cccnc2)cc1 [entinostat]
Outline: as §1

vorinostat = compound: O=C(CCCCCCC(=O)Nc1ccccc1)NO [vorinostat]
Outline: as §1

citarinostat = compound: O=C(CCCCCCNC(=O)c1cnc(N(c2ccccc2)c2ccccc2Cl)nc1)NO [citarinostat]
Outline: as §1

silmitasertib = compound: O=C(O)c1ccc2c(c1)nc(Nc1cccc(Cl)c1)c1ccncc12 [silmitasertib]
Outline: as §1

[10] = compound: O=C1NC(=O)C(c2cnc3ccccn23)=C1c1cn2c3c(cc(F)cc13)CN(C(=O)N1CCCCC1)CC2
Outline: as §1

[11] = compound: c1cc(OCCN2CCCCC2)cc(-c2n[nH]c3ccc(-c4nnc[nH]4)cc23)c1
Outline: as §1

Measured: log2 fold change

NDUFB7 (UniProt P17568)
Chain of UniProt P17568 (P17568 whole entry, looked up): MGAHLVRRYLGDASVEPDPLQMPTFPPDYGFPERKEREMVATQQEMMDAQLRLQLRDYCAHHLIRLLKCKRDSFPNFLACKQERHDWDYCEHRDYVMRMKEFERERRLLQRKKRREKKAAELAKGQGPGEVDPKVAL
inactive: bafetinib 0 | [1] 0.164 | nilotinib -0.029 | [2] 0.057 | dasatinib 0.022 | [3] -0.053 | [4] 0.043 | [5] 0.01 | tipifarnib -0.029 | mubritinib -0.007 | [6] 0.039 | [7] -0.015 | [8] -0.02 | [9] 0.055 | entinostat -0.013 | vorinostat -0.037 | citarinostat 0.029 | silmitasertib 0 | [10] -0.094 | [11] 0.009

OXR1 (UniProt Q8N573)
Chain of UniProt Q8N573 (Q8N573 whole entry, looked up): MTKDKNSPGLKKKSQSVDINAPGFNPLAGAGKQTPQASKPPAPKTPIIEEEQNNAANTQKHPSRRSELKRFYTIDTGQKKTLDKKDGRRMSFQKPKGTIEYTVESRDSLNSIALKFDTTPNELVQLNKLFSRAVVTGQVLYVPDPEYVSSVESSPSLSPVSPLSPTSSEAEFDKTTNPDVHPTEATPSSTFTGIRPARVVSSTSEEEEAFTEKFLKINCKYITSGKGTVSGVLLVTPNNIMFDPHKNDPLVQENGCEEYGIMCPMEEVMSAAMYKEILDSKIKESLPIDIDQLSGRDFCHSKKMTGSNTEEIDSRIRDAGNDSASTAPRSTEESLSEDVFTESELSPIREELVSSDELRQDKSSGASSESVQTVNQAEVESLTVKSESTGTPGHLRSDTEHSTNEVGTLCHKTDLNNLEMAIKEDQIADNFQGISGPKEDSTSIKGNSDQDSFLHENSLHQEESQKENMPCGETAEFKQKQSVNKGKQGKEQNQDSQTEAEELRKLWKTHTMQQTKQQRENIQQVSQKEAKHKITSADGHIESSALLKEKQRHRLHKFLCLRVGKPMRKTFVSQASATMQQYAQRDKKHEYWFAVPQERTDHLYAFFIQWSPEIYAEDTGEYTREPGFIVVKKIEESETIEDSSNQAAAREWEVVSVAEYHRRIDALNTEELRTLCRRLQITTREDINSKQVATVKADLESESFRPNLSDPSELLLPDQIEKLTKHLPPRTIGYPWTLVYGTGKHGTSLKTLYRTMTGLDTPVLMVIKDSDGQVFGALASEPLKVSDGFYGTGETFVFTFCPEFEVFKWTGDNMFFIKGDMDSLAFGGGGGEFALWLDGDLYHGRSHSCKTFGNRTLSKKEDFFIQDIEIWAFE
inactive: bafetinib -0.098 | [1] -0.063 | nilotinib 0.079 | [2] -0.004 | dasatinib -0.034 | [3] -0.023 | [4] 0.081 | [5] 0.013 | tipifarnib -0.038 | mubritinib 0.05 | [6] 0.03 | [7] 0 | [8] -0.157 | [9] -0.008 | entinostat 0.023 | vorinostat -0.029 | citarinostat 0.062 | silmitasertib -0.009 | [10] -0.044 | [11] -0.001

PAFAH1B2 (UniProt P68402)
Chain of UniProt P68402 (P68402 whole entry, looked up): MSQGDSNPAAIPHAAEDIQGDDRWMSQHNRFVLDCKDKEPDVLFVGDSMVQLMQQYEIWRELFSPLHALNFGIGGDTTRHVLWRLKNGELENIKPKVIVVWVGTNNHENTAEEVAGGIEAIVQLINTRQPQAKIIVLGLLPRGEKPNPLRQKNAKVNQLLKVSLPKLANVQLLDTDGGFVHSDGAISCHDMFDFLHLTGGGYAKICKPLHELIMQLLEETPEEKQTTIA
inactive: bafetinib -0.025 | [1] 0.035 | nilotinib 0.067 | [2] -0.121 | dasatinib -0.011 | [3] -0.075 | [4] 0.024 | [5] 0.003 | tipifarnib 0.188 | mubritinib 0.092 | [6] 0.015 | [7] 0.049 | [8] -0.037 | [9] -0.025 | entinostat 0.045 | vorinostat -0.088 | citarinostat 0.021 | silmitasertib 0.106 | [10] -0.048 | [11] -0.097

NUP107 (UniProt P57740)
active: [1] 0.716
inactive: bafetinib -0.013 | nilotinib -0.027 | [2] -0.012 | dasatinib -0.12 | [3] -0.145 | [4] -0.077 | [5] -0.008 | tipifarnib -0.026 | mubritinib -0.036 | [6] -0.009 | [7] -0.022 | [8] 0.056 | [9] -0.032 | entinostat -0.039 | vorinostat 0.416 | citarinostat 0.016 | silmitasertib 0.085 | [10] 0.045 | [11] -0.109

NANS (UniProt Q9NR45)
Chain of UniProt Q9NR45 (Q9NR45 whole entry, looked up): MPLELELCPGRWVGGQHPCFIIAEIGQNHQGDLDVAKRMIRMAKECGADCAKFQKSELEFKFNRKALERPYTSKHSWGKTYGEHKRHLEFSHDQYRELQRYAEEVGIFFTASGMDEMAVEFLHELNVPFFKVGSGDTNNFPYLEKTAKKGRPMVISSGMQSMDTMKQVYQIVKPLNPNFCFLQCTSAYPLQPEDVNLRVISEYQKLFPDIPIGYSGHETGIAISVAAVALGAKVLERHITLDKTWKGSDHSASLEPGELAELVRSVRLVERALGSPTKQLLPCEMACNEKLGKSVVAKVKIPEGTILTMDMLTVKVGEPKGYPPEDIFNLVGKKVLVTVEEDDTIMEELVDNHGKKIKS
inactive: bafetinib 0.04 | [1] 0.05 | nilotinib 0.069 | [2] -0.007 | dasatinib -0.018 | [3] -0.018 | [4] 0.05 | [5] -0.017 | tipifarnib -0.067 | mubritinib -0.023 | [6] 0.043 | [7] -0.05 | [8] 0.02 | [9] -0.032 | entinostat 0.014 | vorinostat 0.116 | citarinostat 0.032 | silmitasertib -0.002 | [10] -0.011 | [11] 0

NMT1 (UniProt P30419)
Chain of UniProt P30419 (P30419 whole entry, looked up): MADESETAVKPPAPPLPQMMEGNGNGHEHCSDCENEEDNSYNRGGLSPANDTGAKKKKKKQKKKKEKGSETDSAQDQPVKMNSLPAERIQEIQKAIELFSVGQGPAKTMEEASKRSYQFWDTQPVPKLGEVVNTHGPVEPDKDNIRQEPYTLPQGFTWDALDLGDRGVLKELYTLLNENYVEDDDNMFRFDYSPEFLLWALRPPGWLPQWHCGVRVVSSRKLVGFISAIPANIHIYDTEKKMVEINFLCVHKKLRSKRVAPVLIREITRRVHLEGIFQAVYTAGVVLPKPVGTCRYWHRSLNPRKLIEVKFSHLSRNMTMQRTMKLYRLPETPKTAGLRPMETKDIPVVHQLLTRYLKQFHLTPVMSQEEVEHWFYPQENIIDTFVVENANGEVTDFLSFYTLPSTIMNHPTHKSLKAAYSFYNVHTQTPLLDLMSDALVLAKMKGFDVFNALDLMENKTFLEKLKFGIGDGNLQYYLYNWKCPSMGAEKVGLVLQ
inactive: bafetinib 0.064 | [1] -0.026 | nilotinib 0.049 | [2] 0.06 | dasatinib -0.012 | [3] -0.003 | [4] 0.026 | [5] -0.001 | tipifarnib -0.026 | mubritinib 0.076 | [6] -0.006 | [7] -0.043 | [8] -0.052 | [9] -0.129 | entinostat 0.008 | vorinostat 0.031 | citarinostat -0.012 | silmitasertib -0.015 | [10] 0.022
active: [11] -0.52

NOP2 isoform 4 (UniProt P46087)
inactive: bafetinib 0.274 | [1] -0.065 | nilotinib 0.111 | [2] 0.066 | dasatinib 0.344 | [3] 0.096 | [4] -0.568 | [5] -0.319 | tipifarnib 0.214 | mubritinib -0.304 | [6] 0.205 | [7] 0.241 | [8] 0.408 | [9] 0.3 | entinostat -0.163 | vorinostat 0.014 | citarinostat -0.04 | silmitasertib 0.288 | [10] 0.344 | [11] -0.095

MRPS12 (UniProt O15235)
inactive: bafetinib 0.269 | [1] 0.146 | nilotinib -0.161 | [2] 0.073 | dasatinib 0.062 | [3] -0.024 | [4] -0.045 | [5] 0.111 | tipifarnib -0.082 | mubritinib 0.143 | [6] 0.207 | [7] -0.053 | [8] -0.005 | [9] 0.221 | entinostat -0.017 | vorinostat 0.038 | citarinostat 0.01 | silmitasertib -0.007 | [10] 0.101 | [11] -0.056

MTHFS (UniProt P49914)
Chain of UniProt P49914 (P49914 whole entry, looked up): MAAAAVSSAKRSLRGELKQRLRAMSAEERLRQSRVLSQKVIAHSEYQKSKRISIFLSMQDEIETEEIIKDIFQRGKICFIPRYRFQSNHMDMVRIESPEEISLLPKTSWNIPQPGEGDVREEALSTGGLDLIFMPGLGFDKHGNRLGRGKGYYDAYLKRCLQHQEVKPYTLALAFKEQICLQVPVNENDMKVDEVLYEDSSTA
inactive: bafetinib 0.074 | [1] 0.014 | nilotinib 0.154 | [2] 0.045 | dasatinib -0.094 | [3] 0.003 | [4] 0.032 | [5] -0.008 | tipifarnib 0.001 | mubritinib 0.045 | [6] -0.021 | [7] -0.028 | [8] -0.086 | [9] -0.135 | entinostat 0.007 | vorinostat -0.1 | citarinostat 0.025 | silmitasertib 0.021 | [10] 0.014 | [11] -0.057

NOP53 (UniProt Q9NZM5)
inactive: bafetinib 0.189 | [1] 0.059 | nilotinib 0.039 | [2] 0.217 | dasatinib 0.147 | [3] 0.027 | [4] -0.339 | [5] -0.178 | tipifarnib 0.161 | mubritinib -0.202 | [6] 0.054 | [7] 0.201 | [8] 0.353 | [9] 0.258 | entinostat -0.141 | vorinostat -0.051 | citarinostat -0.063 | silmitasertib 0.256 | [10] 0.285 | [11] -0.152

NIBAN1 (UniProt Q9BZQ8)
inactive: bafetinib -0.013 | [1] 0.121 | nilotinib -0.041 | dasatinib -0.14 | [3] -0.057 | [4] 0.001 | [5] -0.035 | tipifarnib -0.04 | mubritinib 0.013 | [6] -0.118 | [7] -0.036 | [8] -0.169 | [9] -0.036 | entinostat 0.073 | vorinostat 0.106 | citarinostat 0.123 | silmitasertib 0.029 | [10] -0.069 | [11] -0.106
active: [2] -0.383

NCAPG (UniProt Q9BPX3)
Chain of UniProt Q9BPX3 (Q9BPX3 whole entry, looked up): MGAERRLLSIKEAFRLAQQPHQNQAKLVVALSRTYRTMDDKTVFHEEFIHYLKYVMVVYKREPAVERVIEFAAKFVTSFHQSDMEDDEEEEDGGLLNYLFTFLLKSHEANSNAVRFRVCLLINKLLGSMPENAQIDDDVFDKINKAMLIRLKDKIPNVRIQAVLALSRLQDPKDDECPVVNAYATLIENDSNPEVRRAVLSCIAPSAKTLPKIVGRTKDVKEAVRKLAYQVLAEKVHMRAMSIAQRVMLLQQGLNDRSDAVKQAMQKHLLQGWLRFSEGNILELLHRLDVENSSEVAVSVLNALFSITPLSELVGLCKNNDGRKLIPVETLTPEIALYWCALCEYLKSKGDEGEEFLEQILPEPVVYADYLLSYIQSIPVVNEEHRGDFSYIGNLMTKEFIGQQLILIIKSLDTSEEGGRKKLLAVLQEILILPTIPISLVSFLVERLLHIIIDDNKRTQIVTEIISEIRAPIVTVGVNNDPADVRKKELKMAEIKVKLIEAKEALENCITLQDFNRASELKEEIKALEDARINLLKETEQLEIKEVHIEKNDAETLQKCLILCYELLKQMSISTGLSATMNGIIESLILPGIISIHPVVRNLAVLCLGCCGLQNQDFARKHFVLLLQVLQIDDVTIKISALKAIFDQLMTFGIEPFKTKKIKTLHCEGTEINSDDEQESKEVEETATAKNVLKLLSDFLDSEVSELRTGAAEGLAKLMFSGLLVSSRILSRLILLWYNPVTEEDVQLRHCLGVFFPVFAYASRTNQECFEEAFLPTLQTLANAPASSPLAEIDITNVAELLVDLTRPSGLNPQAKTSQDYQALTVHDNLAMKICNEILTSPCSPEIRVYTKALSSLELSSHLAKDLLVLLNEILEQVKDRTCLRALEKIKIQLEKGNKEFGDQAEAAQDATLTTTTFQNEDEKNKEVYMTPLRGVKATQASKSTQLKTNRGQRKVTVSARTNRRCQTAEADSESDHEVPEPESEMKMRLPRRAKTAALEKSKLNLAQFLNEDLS
inactive: bafetinib 0.076 | [1] 0.06 | nilotinib -0.032 | [2] -0.07 | dasatinib -0.085 | [3] 0.065 | [4] -0.016 | [5] 0.012 | tipifarnib -0.142 | mubritinib -0.003 | [6] -0.062 | [7] -0.036 | [8] -0.118 | [9] -0.06 | entinostat 0.073 | vorinostat 0.101 | citarinostat 0.067 | silmitasertib 0.1 | [10] 0.005 | [11] -0.016

NUP160 (UniProt Q12769)
Chain of UniProt Q12769 (Q12769 whole entry, looked up): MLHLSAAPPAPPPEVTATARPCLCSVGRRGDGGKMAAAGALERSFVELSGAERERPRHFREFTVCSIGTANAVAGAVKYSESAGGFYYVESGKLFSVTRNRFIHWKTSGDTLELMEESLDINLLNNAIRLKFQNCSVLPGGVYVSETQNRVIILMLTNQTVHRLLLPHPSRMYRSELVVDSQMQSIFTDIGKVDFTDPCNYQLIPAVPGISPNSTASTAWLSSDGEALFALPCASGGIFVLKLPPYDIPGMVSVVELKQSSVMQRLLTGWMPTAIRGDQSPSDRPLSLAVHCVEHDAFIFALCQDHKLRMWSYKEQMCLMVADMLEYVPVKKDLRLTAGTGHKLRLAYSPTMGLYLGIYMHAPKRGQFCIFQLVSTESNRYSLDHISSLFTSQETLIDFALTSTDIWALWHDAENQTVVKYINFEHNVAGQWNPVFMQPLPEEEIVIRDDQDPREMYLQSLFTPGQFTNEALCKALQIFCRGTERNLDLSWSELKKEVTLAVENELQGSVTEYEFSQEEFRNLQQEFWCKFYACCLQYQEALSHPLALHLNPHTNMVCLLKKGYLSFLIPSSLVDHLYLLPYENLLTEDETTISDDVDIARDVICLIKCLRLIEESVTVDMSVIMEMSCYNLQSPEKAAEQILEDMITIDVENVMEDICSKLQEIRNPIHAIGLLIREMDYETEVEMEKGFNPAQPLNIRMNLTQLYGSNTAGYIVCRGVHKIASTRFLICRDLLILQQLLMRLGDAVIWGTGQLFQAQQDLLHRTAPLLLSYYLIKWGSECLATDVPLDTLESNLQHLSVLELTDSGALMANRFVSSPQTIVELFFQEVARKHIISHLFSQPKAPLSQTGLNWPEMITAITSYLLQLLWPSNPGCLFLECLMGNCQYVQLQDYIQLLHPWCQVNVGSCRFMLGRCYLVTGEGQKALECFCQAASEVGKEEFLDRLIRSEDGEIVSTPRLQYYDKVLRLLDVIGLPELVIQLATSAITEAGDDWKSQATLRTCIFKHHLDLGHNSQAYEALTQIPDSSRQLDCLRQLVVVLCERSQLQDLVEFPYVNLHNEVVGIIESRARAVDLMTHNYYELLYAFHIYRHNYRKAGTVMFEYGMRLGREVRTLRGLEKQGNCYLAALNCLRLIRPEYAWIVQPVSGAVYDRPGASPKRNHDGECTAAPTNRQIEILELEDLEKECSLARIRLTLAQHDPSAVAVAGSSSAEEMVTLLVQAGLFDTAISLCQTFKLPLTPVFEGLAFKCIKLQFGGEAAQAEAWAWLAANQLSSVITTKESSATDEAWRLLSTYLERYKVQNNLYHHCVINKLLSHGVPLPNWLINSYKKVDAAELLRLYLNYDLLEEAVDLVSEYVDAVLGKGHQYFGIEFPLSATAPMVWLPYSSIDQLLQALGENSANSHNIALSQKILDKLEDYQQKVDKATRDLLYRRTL
inactive: bafetinib -0.127 | [1] 0.043 | nilotinib -0.078 | [2] -0.136 | dasatinib -0.045 | [3] -0.06 | [4] -0.025 | [5] -0.034 | tipifarnib -0.042 | mubritinib -0.042 | [6] 0.031 | [7] -0.058 | [8] -0.066 | [9] -0.062 | entinostat 0.008 | vorinostat 0.05 | citarinostat 0.018 | silmitasertib 0.075 | [10] 0.021 | [11] -0.09

NSUN2 (UniProt Q08J23)
inactive: bafetinib -0.059 | [1] 0.056 | nilotinib -0.038 | [2] -0.271 | dasatinib -0.146 | [3] -0.222 | [4] -0.034 | [5] -0.053 | tipifarnib -0.033 | mubritinib -0.045 | [6] 0.029 | [7] -0.246 | [8] -0.106 | [9] -0.027 | entinostat 0.01 | vorinostat 0.137 | citarinostat 0.013 | silmitasertib 0.046 | [10] -0.026 | [11] -0.075

NRF1 isoform 4 (UniProt Q16656)
inactive: bafetinib -0.057 | [1] 0.023 | nilotinib -0.099 | [2] -0.152 | dasatinib -0.123 | [3] -0.042 | [4] 0.054 | [5] -0.096 | tipifarnib 0.022 | mubritinib 0.035 | [6] 0.021 | [7] -0.088 | [8] -0.129 | [9] -0.037 | entinostat 0.056 | vorinostat 0.047 | citarinostat 0.039 | silmitasertib -0.02 | [10] -0.064 | [11] 0.04

NDUFS7 (UniProt O75251)
Chain of UniProt O75251 (O75251 whole entry, looked up): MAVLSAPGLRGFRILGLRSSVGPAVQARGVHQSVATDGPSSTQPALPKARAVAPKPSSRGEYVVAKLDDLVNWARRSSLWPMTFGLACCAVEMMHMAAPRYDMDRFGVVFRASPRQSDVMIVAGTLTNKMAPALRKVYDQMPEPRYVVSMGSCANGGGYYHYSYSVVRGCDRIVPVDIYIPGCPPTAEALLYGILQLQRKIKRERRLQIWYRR
inactive: bafetinib -0.047 | [1] 0.06 | nilotinib -0.03 | [2] 0.021 | dasatinib 0.01 | [3] -0.007 | [4] 0.034 | [5] 0.036 | tipifarnib -0.035 | mubritinib 0.095 | [6] -0.025 | [7] -0.079 | [8] -0.113 | [9] -0.057 | entinostat -0.011 | vorinostat 0.103 | citarinostat 0.013 | silmitasertib -0.003 | [10] -0.066 | [11] -0.027
